In all, about 320,000 compounds went through this assay and about 2,800 (0.88%) were called active.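 The calls were made as follows: active = inhibition above the mean inhibition of all tested compounds plus 3 SD, computed separately for each screening campaign (cut at about 15% in these data); inactive = the rest.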 Shown is part of a subset that was picked to be rich in actives.

The term inhibition denotes the drop in the measured response relative to a control, in per cent.

The target in this assay is Serine/threonine-protein phosphatase PP1-alpha catalytic subunit (Homo sapiens) (UniProt P62136). In words: PP1-alpha phosphatase inhibitors, primary screen, counter-screen for PP5 inhibitor project, biochemical, fluorescence, OMFP substrate, single point (AID 2235). The following applies: purified PP1alpha, at 6.7 µM, stronger effect = higher value.
Sequence of Serine/threonine-protein phosphatase PP1-alpha catalytic subunit (Homo sapiens) (P62136 whole entry, looked up): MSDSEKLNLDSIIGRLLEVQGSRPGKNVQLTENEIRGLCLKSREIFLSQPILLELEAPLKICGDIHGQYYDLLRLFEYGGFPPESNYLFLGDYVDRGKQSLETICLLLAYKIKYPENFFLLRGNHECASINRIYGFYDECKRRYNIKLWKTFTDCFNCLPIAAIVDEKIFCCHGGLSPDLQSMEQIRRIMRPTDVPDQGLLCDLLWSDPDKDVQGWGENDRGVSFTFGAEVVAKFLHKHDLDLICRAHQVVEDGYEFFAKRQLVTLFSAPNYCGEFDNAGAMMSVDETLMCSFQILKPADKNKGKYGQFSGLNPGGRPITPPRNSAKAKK
For the compound `Cc1cc(N2C(=O)C(=O)/C(=C(/O)c3ccccc3)C2c2cccc(Br)c2)no1` (stereo not given), the inhibition was -4.18% (inactive).

`CCOc1cc(C2C(C(=O)c3ccco3)=C(O)C(=O)N2Cc2ccccc2)ccc1O` (stereo not given): the inhibition is 4.74% (inactive).

For the compound `CCS(=O)(=O)C1=NSC2=NC(=O)/C(=C\c3ccc(OS(=O)(=O)c4ccccc4)cc3)C(=N)N21`, the inhibition is 1.95% (inactive).

On to `NC(=O)c1ccsc1NC(=O)c1ccco1`, for which the inhibition was 1.47% (inactive).

`Cc1cc(C)nc(Nc2n[nH]c(-c3ccccc3N)n2)n1`: the inhibition is 0.04% (inactive).

Take `Cc1cc(S(=O)(=O)NCC(C)C)ccc1OCC(=O)NC1CC1`: the inhibition is -3.62% (inactive).

`C1CC1Cc1noc(CN2CCN(CC3CC3)CC2)n1`: the inhibition is -4.45% (inactive).

As to `COc1cccc(NC(=O)Cn2c3ccccc3c3nc4n(c(=O)c32)CCS4)c1`, the inhibition is -2.19% (inactive).

As for `O=C(NNC(=O)C(O)c1ccccc1)NC1CCCCC1` (stereo not given), the inhibition was -1.2% (inactive).

With `CC(C)(C)OC(=O)N1CCC(NC(=O)c2[nH]cnc2C(=O)N[C@@H](Cc2ccccc2)C(=O)OCc2ccccc2)CC1`, the inhibition is 5.67% (inactive).

In the case of `COc1ccc(-c2cc(C(F)(F)F)n3nc(C(=O)N4CCOCC4)c(Cl)c3n2)cc1`, the inhibition was -1.63% (inactive).

As for `Cc1ccc(C(=O)NNC(=O)c2cc3cc4ccccc4nc3s2)cc1`, the inhibition is 15.8% (active).

For `O=C(CN1CCN(c2ccc(F)cc2)CC1)Nc1ccccc1`, the inhibition was 2.42% (inactive).

Regarding `Cc1ccc(NS(=O)(=O)c2ccc(N/N=C/c3ccccc3OCC(=O)O)c([N+](=O)[O-])c2)c(C)c1`, the inhibition was 21.9% (active).

As to `COc1ccc(NS(=O)(=O)c2cc(NC(=O)C3CCCCC3)ccc2N2CCOCC2)cc1`, the inhibition was 0.37% (inactive).

Turning to `O=C(Nc1nnc(-c2ccccc2)o1)c1cc(-c2cccs2)nc2ccccc12`, the inhibition was 34.7% (active).

Take `CC(C)(C)c1ccccc1NC(=O)CN1C(=O)NC2(CCCC2)C1=O`: the inhibition is -2.93% (inactive).

As to `O=C1c2cccc(OCC(=O)N3N=C(c4cccs4)CC3c3ccc(F)cc3)c2CCN1Cc1ccccc1` (stereo not given), the inhibition is 21% (active).

As for `Cc1ccc(-c2nc(SCC(=O)Nc3ccccc3OC(F)F)c3c(C)c(C(=O)O)sc3n2)cc1`, the inhibition was 52% (active).

In the case of `C#CCOCCOCCOCCNc1nc(N2CCN(C(=O)[C@H](C(C)C)n3cc(CCO)nn3)CC2)nc(N2CCN(C(=O)[C@H](C(C)C)n3cc(CCO)nn3)CC2)n1`, the inhibition is -0.91% (inactive).

Consider `CNC(=O)C1CCN(S(=O)(=O)c2c(C)noc2/C=C/c2cccc(C)c2)CC1`, for which the inhibition was 0.59% (inactive).

Take `O=C(CCCN1C(=O)/C(=C/c2cccs2)SC1=S)Nc1ccc(O)cc1`: the inhibition was -0.73% (inactive).

Regarding `O=C(NCc1ccc2c(c1)OCO2)C12CC3CC(CC(C3)C1)C2`, the inhibition is -3.56% (inactive).

On to `COc1cc(C(C)=O)ccc1OC(C)C(=O)Nc1ccc(S(=O)(=O)N2CCCC2)cc1` (stereo not given), for which the inhibition is -2.63% (inactive).

In the case of `Cc1nc2cccnc2nc1C`, the inhibition was 2.22% (inactive).
